LDHA inh: qHTS assay for inhibitors of human lactate dehydrogenase. 0.15% of 480,000 active. L-lactate dehydrogenase A chain (Homo sapiens), P00338. AID 1347041, 2019. activity change, % (values are at about 110 or 230 µM). purified LDHA, NADH/diaphorase-resazurin fluorescence; hits give low values; in the data active = activity change below about -30%; inconclusive = mostly about -25% to -30%;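 note: plate controls were DMSO wells for no effect and wells without enzyme for full effect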
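Human LDH5 at 2 nM final in Tris HCl pH 7.4 with 0.06 mM NADH and 0.2 mM pyruvate, reacted 5 minutes at room temperature. Remaining NADH coupled via diaphorase/resazurin; resorufin fluorescence read at 0 and 20 minutes, normalized to enzyme-free and DMSO wells.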
VP16 counter: VP16 counterscreen qHTS for inhibitors of ROR gamma transcriptional activity. Potency, µM (series often up to 53.6 µM), without a hit: top-dose activity, negative = inhibition, hits mostly inhibitors. 3.5% of 310,000 active. Drosophila S2 Gal4-VP16 UAS-luciferase, luminescence, 20 h;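 note: Gal4-VP16 expression switched on by copper sulfate through the metallothionein promoter; potency is the fitted concentration of half-maximal effect; nearly all actives have a fitted effect of over 50% in size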
TDP1 cell noCPT: qHTS for Inhibitors of human tyrosyl-DNA phosphodiesterase 1 (TDP1): qHTS in cells in absence of CPT. 15% of 420,000 active. Potency, µM (titrated, usually from 46.2 µM), for the others: at the highest dose activity change, negative = growth inhibition, actives largely listed as inhibitors. DT40 Tdp1-/- hTDP1 cells, no CPT, ATP luminescence, 48 h. AID 686978, 2013; note: potency is the fitted concentration of half-maximal effect; nearly all actives have a fitted effect of over 55% in size
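Stably hTDP1-transfected Tdp1-null chicken DT40 cells were treated with library compounds minus camptothecin and grown for at least 48 hr at 37 °C, after which cellular ATP was quantified by luminescence.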
IL-1B inflam inh: qHTS for Inhibitors of Inflammasome Signaling: IL-1-beta AlphaLISA Primary Screen; 4.7% of 360,000 active; THP-1 LPS/ATP IL-1B secretion, AlphaLISA, 16 h; hits give low values; activity change, % at 57.5 µM; in the data active = activity change below about -50%; inconclusive = mostly about -30% to -49%
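Secreted IL-1B measured by AlphaLISA bead assay after 16 h compound exposure of THP-1 cells; compounds (final up to 57.5 uM) added 1 h before LPS (250 ng/mL) and ATP (1.25 mM) stimulation; lower signal means less secretion.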
TDP1 cell CPT: qHTS for Inhibitors of human tyrosyl-DNA phosphodiesterase 1 (TDP1): qHTS in cells in presence of CPT | chicken DT40 Tdp1-/-;hTDP1 cells + 20 nM CPT, ATP luminescence, 48 h | Potency, µM (series often up to 46.2 µM), for inactives: top-dose activity change, negative = growth inhibition, most hits filed as inhibitors | 12% of 420,000 active; note: potency is the fitted concentration of half-maximal effect; nearly all actives have a fitted effect of over 55% in size
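Cell growth measured by CellTiter-Glo luminescence after a minimum 48 h, 37 C compound exposure with 20 nM CPT in Tdp1-knockout DT40 cells stably expressing hTDP1, seeded 400/well; qHTS titration format.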
RORg inh: qHTS for inhibitors of ROR gamma transcriptional activity; AID 2551, 2010; Drosophila S2 Gal4-RORgamma UAS-luciferase reporter, 20 h; 5.4% of 310,000 active; Potency, µM (top dose mostly 53.6 µM), without a hit: at the top dose activity change, negative = inhibition, most hits filed as inhibitors; note: potency is the fitted concentration of half-maximal effect; nearly all actives have a fitted effect of over 60% in size
Target sequence (P51450 whole entry, looked up, the tested form may be a part): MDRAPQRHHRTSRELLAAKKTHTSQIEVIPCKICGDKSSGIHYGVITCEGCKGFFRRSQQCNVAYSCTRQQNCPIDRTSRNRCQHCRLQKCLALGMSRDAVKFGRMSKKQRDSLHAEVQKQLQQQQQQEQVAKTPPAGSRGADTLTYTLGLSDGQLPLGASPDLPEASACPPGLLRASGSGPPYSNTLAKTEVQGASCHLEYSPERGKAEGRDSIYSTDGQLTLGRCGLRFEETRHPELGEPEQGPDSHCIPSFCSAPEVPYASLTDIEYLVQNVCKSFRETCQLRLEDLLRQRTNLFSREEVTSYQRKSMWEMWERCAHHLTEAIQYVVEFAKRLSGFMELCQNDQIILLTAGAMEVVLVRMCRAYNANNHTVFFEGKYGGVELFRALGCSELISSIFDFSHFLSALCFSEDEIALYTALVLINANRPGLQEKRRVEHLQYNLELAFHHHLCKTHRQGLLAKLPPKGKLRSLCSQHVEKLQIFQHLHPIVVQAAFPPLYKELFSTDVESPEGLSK
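A Gal4/UAS one-hybrid system in insect cells: metallothionein-promoter Gal4–ROR gamma fusion plus Photinus luciferase reporter. Copper sulfate 700 uM final, 20 hr ambient incubation, luminescent detection after 10 min with reagent.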
* hit, by the source's call; u = inconclusive; x = no result shown; ! = not active in a repeat; [ ] = another dose, or the depositor's remark. Compounds with a hit are over-represented: about 18% of the library has one in this group of screens. Unless noted, calls come from the whole dose curve; as a rule, active = well fitted curve in the direction sought with a large enough effect; inconclusive = small, poorly fitted or top-dose-only effect, or another doubt; inactive = no such curve, though single readings can be large; an effect the other way counts as inactive or inconclusive. Unless noted, % is set by controls: 0 for no effect and ±100 for the full control effect.

SMILES	LDHA inh	VP16 counter	TDP1 cell noCPT	IL-1B inflam inh	TDP1 cell CPT	RORg inh
Cc1ccc(CC(=O)NCCc2c[nH]c3ccc(C)cc23)cc1	3	x	x	x	x	x
CC(C)(C)c1cc(O)c(C(C)(C)C)cc1O	x	-18%	12µM*!	x	11µM*!	-32%
COc1ccc(-c2nc3cc(NC(=O)c4cccc(Br)c4)ccc3o2)cc1	8	x	x	x	x	x
CCCn1nc(NC(=O)C2CCCO2)c2cc3cccc(C)c3nc21 (configuration not stated)	2	-11%	15µM*	-1	-26%	5%
CN(C(=O)c1ccc2c(c1)N(Cc1ccccc1F)C(=O)c1ccccc1S2(=O)=O)C1CCCCC1	4	x	23µM*	x	u	x
CCCCCCC[n+]1ccc(/C=C/c2c[nH]c3ccccc23)c2ccccc21	x	x	1.1µM*	x	1µM*	x
CCOc1ccc(CNCc2c(C(=O)O)c(C)n(Cc3ccc(F)cc3Cl)c2C)cc1	-8	x	13µM*	x	u	x
CN(C)CC[n+]1ccc(C(=O)c2ccccc2)cc1	7	6%	2.6µM*	7	4.1µM*	17%[1.91 µM]
Cc1ccc(S(=O)(=O)N2CCCCC2CCNC(=O)C(=O)NC2CCCC2)cc1 (configuration not stated)	1	x	21µM*	7	u	x
Cc1sc2ncnc(N3CCC(C(=O)NCC(=O)Nc4ccc(F)c(F)c4)CC3)c2c1C	-9	-16%	u	-79*	u	2%
CCn1c(-c2csc3c2CCC(C)C3)n[nH]c1=S (configuration not stated)	-1	2.8µM*	u	-23	u	2µM*
Cc1ccc2[nH]c(O)c(N=Nc3ccccc3C)c2c1	16	-4%	u	54	u	-23%
CCN(C(=O)c1cccc(C(F)(F)F)c1)C1CC1	-2	x	x	x	x	x
Cc1cc(C)c(O)c(-c2n[nH]c3c2C(c2ccc(Cl)c(Cl)c2)N(CCCO)C3=O)c1 (configuration not stated)	1	x	x	x	x	x
O=C(CN1CCCC1c1cccs1)Nc1cccc(S(=O)(=O)N2CCCC2)c1 (configuration not stated)	-4	x	u	11	15µM*	x
O=C(NCCN1CCN(C(=O)c2ccccc2)CC1)C(=O)Nc1ccccc1	4	x	x	x	x	x
Cc1ccccc1OCCN(C#N)c1nc(N(C)C)nc(N(C)C)n1	-5	-14%	16µM*	-19	u	-7%
CCCC(N)c1ccc(C23CC4CC(CC(C4)C2)C3)cc1 (configuration not stated)	6	x	x	x	x	x
Cc1ccc(NC(=O)C2CCCN2S(=O)(=O)c2ccc3nc(-c4ccccc4)[nH]c3c2)cc1C (configuration not stated)	0	x	23µM*	x	u	x
O=C1CN(CC(=O)Nc2ccc(F)cc2F)CCN1	-4	x	x	x	x	x
COc1ccc(C(=O)Nc2ccc(-n3nncc3-c3ccc(OC)c(OC)c3)cc2)cc1	-1	x	21µM*	x	21µM*	x
COCCNC(=O)/C(C#N)=C/c1ccccc1Br	-8	-11%	16µM*	u	15µM*	0%
CCc1nc2c(OCC(=O)c3ccc(Cl)cc3Cl)cccn2c1N(C=O)Cc1ccccc1	3	x	u	-8	21µM*	x
CCNc1ccc(C(=O)N/N=C/c2c(C)nn(-c3ccccc3)c2N2CCCC2)cc1[N+](=O)[O-]	-5	u	u	18	18µM*	-6%
O=S(=O)(c1ccc(F)cc1)N1CCN(c2ccc(NCc3ccccc3)nn2)CC1	5	x	x	x	x	x
SMILES	LDHA inh	VP16 counter	TDP1 cell noCPT	IL-1B inflam inh	TDP1 cell CPT	RORg inh
CCc1nc2c(OCCc3cccc(OC)c3)cccn2c1N(C=O)Cc1ccc(OC)cc1	0	x	u	-13	18µM*	x
CCn1nc(C(=O)Nc2nc(C(C)(C)C)cs2)c2ccccc2c1=O	4	x	x	x	x	x
C=C(C)CN1CCN(c2nc3c(c(=O)[nH]c(=O)n3C)n2Cc2cccc(Cl)c2)CC1	-6	x	x	x	x	x
CC1(NC(=O)c2ccccc2)CCN(CCCc2ccccc2)C1=O (configuration not stated)	-1	x	4.6µM*	6	3.7µM*	x
Cc1ccc(NC(=O)c2ccc(OCC3CCCO3)cc2)cc1 (configuration not stated)	-11	-18%	u	9	u	-7%
O=C(COC(=O)/C=C/c1ccc2ccccc2n1)NNC(=O)c1ccccc1	-2	x	26µM*	u	u	x
Cc1c(C(=O)NN2CCOCC2)oc2c1ccc1ccccc12	-1	-5%	u	-71*	-16%	-32%
COc1cccc(/C=N/Nc2ncnc3scc(-c4ccccc4)c23)c1OC	2	3.2µM*	18µM*	-67*	u	4µM*
Cc1ccc(SCCC(=O)Nc2ccc(Br)c(C)c2)cc1	-2	-11%	6%	-108*	7%	39%
COCC(=O)Nc1ccc(Br)cc1C	0	8%	0%	17	0%	9%
CCOC(=O)C(NC(=O)c1cccc(C)c1)C(F)(F)F (configuration not stated)	6	x	x	x	x	x
COC(=O)c1cc(C(=O)c2cc(F)ccc2O)cn2c(=O)c3c(C)c(C)sc3nc12	-5	-8%	-24%	-6	4.1µM*	8%
CCN(CC)C(=O)CSc1nc2ccc(NC(=O)c3ccc(C)cc3)cc2s1	-9	x	x	x	x	x
CCOC(=O)c1cnc2ccc(OC)cc2c1Nc1ccccc1CC	3	x	x	x	x	x
Cc1ccc(N2C(=O)CCSC23C(=O)N(Cc2ccccc2)c2ccccc23)cc1 (configuration not stated)	5	x	16µM*	x	u	x
O=C1C(=NO)CCc2ccccc21	39	x	21µM*	-78*	21µM*	x
CCn1c(-c2csc3ccccc23)n[nH]c1=S	-4	6.3µM*	u	-10	u	6.3µM*
COc1ccc(CN2C(=O)C(C)Oc3ccccc32)cc1 (configuration not stated)	2	2%	u	-3	-1%	14%
CC1CN(C(=O)/C=C/c2ccc(SC(F)F)cc2)CC(C)O1 (configuration not stated)	-4	14%	13µM*	-5	u	7%
